Test systems include NCI-H23 lung; NCI-H226 lung; NCI-H322M lung; HOP-62 NSCLC; NCI-H460 lung; HOP-92 NSCLC; NCI-H522 lung; A549/ATCC NSCLC; 786-0 renal; COLO 205 colon; DU-145 prostate; K-562 leukemia; MALME-3M melanoma; MDA-MB-231 breast; RXF 393 renal; SF-268 CNS; SF-295 CNS; SF-539 CNS; UACC-257 melanoma; M14 melanoma.
Holding throughout (test): NCI-60 one-dose screen, 48 h (100 = growth as untreated, 0 = no growth, -100 = all killed)
Conditions in all cases: 10 µM unless noted

About 83,000 compounds went through this panel and 20% of them were active in at least one assay; those are over-represented in the sample as a whole.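 Single-dose data. Exposure time 48 hours. Values below 10 considered active.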 A number with no mark means an inactive call. Calls of active or inactive are those of the source.

Regarding `Cc1[nH]n(C(N)=S)c(=O)c1N=Nc1ccc(S(=O)(=O)Nc2ccncn2)cc1`, the growth in the assay with NCI-H23 lung is 102%; in the assay on NCI-H226 lung, 93.4%; with NCI-H322M lung, 128%; with HOP-62 NSCLC it was 103%; in the assay on NCI-H460 lung, 100%; in the assay with HOP-92 NSCLC, 16.4%. Besides, the growth in the assay with NCI-H522 lung is 99.7%; in the assay with A549/ATCC NSCLC it was 101%; with 786-0 renal, 103%; with COLO 205 colon, 112%; in the assay with DU-145 prostate, 83.7%; in the assay on K-562 leukemia, 103%. Moreover, the growth was 137% in the assay on MALME-3M melanoma; 84.7% in the assay with MDA-MB-231 breast; 108% in the assay on RXF 393 renal; 85% with SF-268 CNS; 125% with SF-295 CNS; 99.2% in the assay on SF-539 CNS. Besides, the growth was 117% in the assay with UACC-257 melanoma and 106% in the assay on M14 melanoma.

`O=C(Nc1ccc(Nc2ncnc3sc4c(c23)CCOC4)cc1)Nc1ccc(Cl)c(C(F)(F)F)c1`: the growth is 86% in the assay on NCI-H23 lung; 103% in the assay with NCI-H226 lung; 102% in the assay on NCI-H322M lung; 116% in the assay with HOP-62 NSCLC; 99.7% with NCI-H460 lung; 89% in the assay on HOP-92 NSCLC. For the same compound, the growth was 66.5% with NCI-H522 lung; 99.3% with A549/ATCC NSCLC; 107% in the assay on 786-0 renal; 104% in the assay with COLO 205 colon; 96.1% with DU-145 prostate; 88.5% in the assay with K-562 leukemia. Further, the growth is 88.7% in the assay with MALME-3M melanoma; 95.2% in the assay on MDA-MB-231 breast; 98.9% in the assay on RXF 393 renal; 99.4% in the assay with SF-268 CNS; 83.1% in the assay with SF-295 CNS; 63.8% in the assay with SF-539 CNS. In addition, the figures for the growth in the assay with UACC-257 melanoma and in the assay on M14 melanoma were 105% and 77.7%, respectively.

Regarding `CN(C)CCOC(=O)Nc1nc2ccc(Sc3ccccc3)cc2[nH]1`, the growth in the assay on NCI-H23 lung is 44%; with NCI-H226 lung, 61.8%; in the assay on NCI-H322M lung, 36.9%; with HOP-62 NSCLC, 29.1%; in the assay on NCI-H460 lung it was 13%; with HOP-92 NSCLC it was 41.8%. Moreover, the growth in the assay on NCI-H522 lung is -24% (active); in the assay on A549/ATCC NSCLC, 38.7%; with 786-0 renal, 42.2%; in the assay with COLO 205 colon, 8.53% (active); with DU-145 prostate it was 27.2%; in the assay on K-562 leukemia, 15.7%. In addition, the growth was 49.2% in the assay on MALME-3M melanoma; 47.8% in the assay with MDA-MB-231 breast; 14.1% with RXF 393 renal; 51% with SF-268 CNS; 24.9% in the assay with SF-295 CNS; -0.508% (active) with SF-539 CNS. Besides, the growth is 49.1% in the assay on UACC-257 melanoma and 0.259% (active) with M14 melanoma.

Take `O=S1(=O)OC(c2ccc(O)c(Cl)c2)(c2ccc(O)c(Cl)c2)c2ccccc21`: the growth in the assay with NCI-H23 lung was 97.8%; in the assay with NCI-H226 lung, 93.9%; in the assay with NCI-H322M lung, 107%; in the assay with HOP-62 NSCLC, 99.5%; in the assay with NCI-H460 lung, 101%; in the assay on HOP-92 NSCLC, 60.6%. Besides, the growth with NCI-H522 lung is 93.4%; with A549/ATCC NSCLC, 99.1%; in the assay with 786-0 renal, 110%; with COLO 205 colon, 103%; in the assay on DU-145 prostate, 103%; in the assay on K-562 leukemia, 113%. In addition, the growth with MALME-3M melanoma was 114%; in the assay on MDA-MB-231 breast, 109%; in the assay with RXF 393 renal, 105%; in the assay with SF-268 CNS, 96.9%; in the assay on SF-295 CNS, 103%; in the assay on SF-539 CNS, 93.3%. The growth was 98.9% in the assay with UACC-257 melanoma and 105% in the assay with M14 melanoma.

Take `O=C(CNc1nc2ccccc2s1)Nc1ccc(-c2nc3ccccc3s2)cc1`: the growth with NCI-H23 lung is 88.9%; in the assay with NCI-H226 lung, 92.4%; in the assay with NCI-H322M lung it was 92.3%; in the assay with HOP-62 NSCLC, 104%; in the assay on NCI-H460 lung, 99.8%; with HOP-92 NSCLC, 99.8%. In addition, the growth was 91.2% with NCI-H522 lung; 100% with A549/ATCC NSCLC; 102% in the assay on 786-0 renal; 112% with COLO 205 colon; 106% in the assay with DU-145 prostate; 95.1% with K-562 leukemia. The growth in the assay on MALME-3M melanoma was 98.1%; with MDA-MB-231 breast, 99.2%; with RXF 393 renal, 112%; in the assay on SF-268 CNS, 92.1%; in the assay with SF-295 CNS, 107%; in the assay on SF-539 CNS it was 107%. The growth with UACC-257 melanoma is 102%; in the assay with M14 melanoma, 115%.

In the case of `Cn1cnc2c(F)c(Nc3ccc(Br)cc3F)c(C(=O)NOCCO)cc21`, the growth is 22% with NCI-H23 lung; 56.6% with NCI-H226 lung; 18.9% in the assay with NCI-H322M lung; 32.7% in the assay with HOP-62 NSCLC; 62.6% in the assay on NCI-H460 lung; -4.91% (active) in the assay on HOP-92 NSCLC. Also, the growth in the assay on NCI-H522 lung was 60.9%; with A549/ATCC NSCLC, 30.9%; in the assay on 786-0 renal, 67.4%; in the assay on COLO 205 colon, -2.54% (active); in the assay on DU-145 prostate, 64.2%; in the assay on K-562 leukemia it was 49.4%. Also, the growth in the assay on MALME-3M melanoma is -2.35% (active); in the assay on MDA-MB-231 breast it was 34.9%; with RXF 393 renal, 19.5%; in the assay on SF-268 CNS, 70.8%; with SF-295 CNS, 76.3%; with SF-539 CNS, 62.6%. In addition, the growth is -25.8% (active) in the assay with UACC-257 melanoma and 2.5% (active) with M14 melanoma.

Regarding `CC(=O)OC(C(=O)c1ccccc1)c1ccccc1` (stereo not given), the growth with NCI-H23 lung was 111%; in the assay on NCI-H226 lung, 98.9%; in the assay on NCI-H322M lung, 99.8%; with HOP-62 NSCLC, 103%; in the assay with NCI-H460 lung, 101%; in the assay on HOP-92 NSCLC, 58%. The growth in the assay on NCI-H522 lung is 90.6%; in the assay with A549/ATCC NSCLC, 106%; in the assay with 786-0 renal, 100%; with COLO 205 colon it was 107%; in the assay on DU-145 prostate, 111%; in the assay on K-562 leukemia, 96.5%. For the same compound, the growth in the assay on MALME-3M melanoma is 95.8%; in the assay on MDA-MB-231 breast, 107%; in the assay on RXF 393 renal, 103%; in the assay with SF-268 CNS it was 107%; with SF-295 CNS it was 108%; in the assay on SF-539 CNS, 114%. The growth is 107% in the assay on UACC-257 melanoma and 104% in the assay on M14 melanoma.

Take `CC(=O)CC1CCCC1c1ccc2ccccc2c1` (stereo not given): the growth is 96.3% in the assay with NCI-H23 lung; 95.2% in the assay on NCI-H226 lung; 96.2% in the assay with NCI-H322M lung; 96.6% in the assay with HOP-62 NSCLC; 101% in the assay with NCI-H460 lung; 99.7% in the assay with HOP-92 NSCLC. In addition, the growth in the assay on NCI-H522 lung was 93.5%; in the assay with A549/ATCC NSCLC, 95.6%; in the assay on 786-0 renal it was 101%; in the assay with COLO 205 colon it was 99.4%; with DU-145 prostate, 107%; with K-562 leukemia, 104%. Further, the growth was 99.1% in the assay on MALME-3M melanoma; 102% in the assay with MDA-MB-231 breast; 109% with RXF 393 renal; 102% with SF-268 CNS; 106% in the assay on SF-295 CNS; 95.8% in the assay with SF-539 CNS. The growth in the assay on UACC-257 melanoma was 97.8%; with M14 melanoma, 109%.

The record behind these values is PubChem BioAssay (NCI).
